Measurements: PubChem BioAssay (Tox21)
Records with an inconclusive call do not appear. Calls of active or inactive are those of the source. Unless noted, calls follow the shape of the dose curve; as a rule, active = well fitted curve in the direction sought with a large enough effect in the repeat runs; inconclusive = weak or mixed curves; inactive = no such curve, though single readings can be large; an effect the other way counts as inactive or inconclusive.

Legend:
[1] = target: Retinoic acid receptor RXR-alpha (Homo sapiens) (UniProt P19793); assay: qHTS assay to identify small molecule agonists of the RXR signaling pathway (AID 1159527; calls by dose curve; also: nearly all actives have a fitted effect of over 35% in size)
Outline: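 Cells plated at 2,000/well, rested 5 hr at 37 C, pin-dosed with DMSO compound solutions, incubated 16 hr, then loaded with B/G FRET substrate for 2 hr at RT before dual-emission fluorescence reading.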

[2] = qHTS assay to identify small molecule agonists of the RXR signaling pathway - cell viability counter screen (AID 1159529);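 also: HEK 293T cells carrying an RXR-alpha UAS beta-lactamase reporter; series mostly up to about 77 µM; nearly all actives have a fitted effect of over 50% in size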
Outline: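 Steps: seed RXR-alpha-UAS-bla HEK 293T cells in assay medium containing 2% charcoal-stripped FBS; incubate 5 hr; add compounds in DMSO; incubate 16 hr at 37 C; after the bla read, add CellTiter-Glo and read luminescence at 30 min.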

[3] = qHTS assay to identify small molecule antagonists of the retinoid acid receptor (RAR) signaling pathway - cell viability counter screen (AID 1159551); also: nearly all actives have a fitted effect of over 35% in size
Outline: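 Viability of C3RL4 cells is quantified from ATP by luminescence after 6 h treatment at 37 C with compounds and 1 uM retinol.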

[4] = qHTS assay to identify small molecule antagonists of the estrogen related receptor (ERR) signaling pathway from Tox21 library - cell viability counter screen (AID 1224834); also: nearly all actives have a fitted effect of over 30% in size
Outline: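 In this quantitative HTS format, ERR cells receive compounds in DMSO and are incubated for 17.5 h at 37 C. Live-cell protease activity is then detected with CellTiter-Fluor.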

[5] = qHTS assay to identify small molecule agonists of the constitutive androstane receptor (CAR) signaling pathway - cell viability counter screen (AID 1224836); also: series mostly up to about 92 µM; nearly all actives have a fitted effect of over 45% in size
Outline: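 Cells were seeded and incubated 4 hrs. Compounds were added across 15 concentrations together with PK11195 at 0.75 uM final. Plates were incubated 23 hrs at 37 C. CellTiter-Fluor was added and fluorescence measured.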

[6] = qHTS assay to identify small molecule antagonists of the constitutive androstane receptor (CAR) signaling pathway - cell viability counter screen (AID 1224837); also: series mostly up to about 92 µM; nearly all actives have a fitted effect of over 45% in size
Outline: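 In quantitative HTS format, compounds at 15 concentrations were applied to HepG2 cells double-transfected with hCAR and CYP2B6-2.2kb under 50 nM CITCO stimulation; live-cell protease activity was read after 23 hr via CellTiter-Fluor.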

[7] = target: Nuclear receptor subfamily 1 group I member 3 (Homo sapiens) (UniProt Q14994); assay: qHTS assay to identify small molecule antagonists of the constitutive androstane receptor (CAR) signaling pathway (AID 1224838); also: nearly all actives have a fitted effect of over 40% in size
Outline: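 CITCO-stimulated (50 nM final) HepG2 cells stably transfected with hCAR and CYP2B6-2.2kb luciferase were exposed to compounds at 15 concentrations for 24 h at 37 C/5% CO2. A luciferase reagent was added and luminescence recorded after 30 min.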

[8] = target: Nuclear receptor subfamily 1 group I member 3 (Homo sapiens) (UniProt Q14994); assay: qHTS assay to identify small molecule agonists of the constitutive androstane receptor (CAR) signaling pathway (AID 1224839);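 also: HepG2 cells stably carrying human CAR and a CYP2B6 luciferase reporter; series mostly up to about 92 µM; nearly all actives have a fitted effect of over 15% in size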
Outline: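 Cells were plated and incubated 4 hrs, then dosed with compounds at 15 concentrations. PK11195 was added to 0.75 uM final. After 24 hrs at 37 C, luciferase luminescence was measured.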

[9] = qHTS assay to identify small molecule antagonists of the estrogen related receptor signaling pathway with the pleiotropic PPARgamma coactivator (PGC) from Tox21 10K library - cell viability counter screen (AID 1224840; active = well fitted cell-killing curve with a large enough effect in the repeat runs, not every such curve was filed as active; also: nearly all actives have a fitted effect of over 40% in size)
Outline: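 Viability counter screen, PGC/ERR cells: 17.5 h compound exposure at 37 C, CellTiter-Fluor fluorescence endpoint.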

[10] = target: Luciferin 4-monooxygenase (Photinus pyralis) (UniProt P08659); assay: qHTS assay to identify small molecule inhibitors of firefly luciferase (AID 1224835); also: series mostly up to about 120 µM; nearly all actives have a fitted effect of over 25% in size
Outline: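 Biochemical qHTS: compounds run as interplate titrations against purified firefly enzyme, with D-luciferin and ATP each at its KM concentration. Light output recorded by CCD imaging.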

[11] = qHTS assay to identify small molecule antagonists of the estrogen related receptor signaling pathway with the pleiotropic PPARgamma coactivator (PGC) from Tox21 10K library (AID 1224841; call rule not given here; also: series mostly up to about 92 µM; actives are mostly falling curves and most rising ones were filed inactive; nearly all actives have a fitted effect of over 50% in size)
Outline: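 In the PGC/ERR line, DMSO solutions of test chemicals are pin-delivered to 2,000 cells/well six hours after dispensing. Following eighteen hours' incubation, One-Glo reagent is added and luminescence recorded.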

[12] = qHTS assay to identify small molecule agonists of the estrogen related receptor signaling pathway with the pleiotropic PPARgamma coactivator (PGC) from Tox21 10K library (AID 1224842); also: nearly all actives have a fitted effect of over 15% in size
Outline: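 PGC/ERR reporter cell line, 2,000 cells per well, incubated 6 h at 37 C before 23 nL compound in DMSO was added. After 18 h at 37 C, One-Glo luminescence read following 30 min at room temperature.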
% is scaled to controls: 0 for no effect and ±100 for the full control effect.

Sequence of Nuclear receptor subfamily 1 group I member 3 (Homo sapiens) (Q14994 whole entry, looked up): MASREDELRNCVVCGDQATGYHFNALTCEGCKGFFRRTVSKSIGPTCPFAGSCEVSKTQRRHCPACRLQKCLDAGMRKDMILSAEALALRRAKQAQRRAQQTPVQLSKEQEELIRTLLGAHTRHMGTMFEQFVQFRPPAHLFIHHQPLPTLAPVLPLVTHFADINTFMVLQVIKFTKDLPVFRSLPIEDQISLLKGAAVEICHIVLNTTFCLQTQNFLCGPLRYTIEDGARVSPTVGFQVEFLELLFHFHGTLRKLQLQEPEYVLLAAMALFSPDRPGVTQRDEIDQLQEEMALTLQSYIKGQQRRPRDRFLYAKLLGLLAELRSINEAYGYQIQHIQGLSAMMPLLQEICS
Sequence of Luciferin 4-monooxygenase (Photinus pyralis) (P08659 whole entry, looked up): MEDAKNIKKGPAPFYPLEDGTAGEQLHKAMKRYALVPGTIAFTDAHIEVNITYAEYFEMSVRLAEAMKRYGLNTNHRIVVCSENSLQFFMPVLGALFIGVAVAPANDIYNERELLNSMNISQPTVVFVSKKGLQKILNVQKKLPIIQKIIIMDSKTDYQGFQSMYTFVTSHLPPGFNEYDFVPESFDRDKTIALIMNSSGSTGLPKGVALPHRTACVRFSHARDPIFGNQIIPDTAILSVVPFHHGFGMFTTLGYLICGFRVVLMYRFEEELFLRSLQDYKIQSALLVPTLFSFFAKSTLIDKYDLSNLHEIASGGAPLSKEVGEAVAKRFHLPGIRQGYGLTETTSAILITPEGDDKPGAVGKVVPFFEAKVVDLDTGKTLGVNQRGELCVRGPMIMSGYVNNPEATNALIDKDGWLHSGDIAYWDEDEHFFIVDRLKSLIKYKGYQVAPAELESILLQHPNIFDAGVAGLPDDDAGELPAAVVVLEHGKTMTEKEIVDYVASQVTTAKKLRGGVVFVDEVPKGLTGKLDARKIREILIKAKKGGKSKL
Sequence of Retinoic acid receptor RXR-alpha (Homo sapiens) (P19793 whole entry, looked up): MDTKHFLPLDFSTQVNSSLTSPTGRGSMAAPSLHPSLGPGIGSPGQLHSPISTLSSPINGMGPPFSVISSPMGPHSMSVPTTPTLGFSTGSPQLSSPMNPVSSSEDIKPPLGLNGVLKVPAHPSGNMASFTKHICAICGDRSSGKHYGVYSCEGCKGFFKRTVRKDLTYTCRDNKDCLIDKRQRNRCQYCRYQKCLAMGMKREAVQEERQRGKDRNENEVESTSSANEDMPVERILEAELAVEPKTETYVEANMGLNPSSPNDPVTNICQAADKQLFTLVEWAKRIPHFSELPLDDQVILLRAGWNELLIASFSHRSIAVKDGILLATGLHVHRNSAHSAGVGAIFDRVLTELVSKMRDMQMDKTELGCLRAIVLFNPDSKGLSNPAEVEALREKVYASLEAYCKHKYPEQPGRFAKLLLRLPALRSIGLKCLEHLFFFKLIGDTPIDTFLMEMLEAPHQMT

CC(C)(C)c1nnc(NS(=O)(=O)c2ccc(N)cc2)s1
inactive: Potency [1] | outcome [2] | outcome [3] | Potency [4] | Potency [5] | Potency [6] | outcome [7] | Potency [8] | outcome [9]

C[C@H](CCC(=O)O)[C@H]1CC[C@H]2[C@@H]3C(=O)C[C@@H]4CC(=O)CC[C@]4(C)[C@H]3CC(=O)[C@]12C
inactive: Potency [1] | outcome [2] | outcome [3] | Potency [4] | Potency [10] | Potency [5] | Potency [6] | outcome [7] | Potency [8] | outcome [9] | Potency [11] | outcome [12]

CCCCCCCCC(=O)Cl
inactive: Potency [1] | outcome [2] | outcome [3] | Potency [4] | Potency [10] | Potency [5] | Potency [6] | outcome [7] | Potency [8] | outcome [9] | outcome [12]

OCCN(CCO)c1cccc(Cl)c1
inactive: Potency [1] | outcome [2] | outcome [3] | Potency [4] | Potency [5] | Potency [6] | outcome [7] | Potency [8] | outcome [9]

O=C1c2ccccc2C(=O)N1CCl
inactive: Potency [1] | outcome [2] | outcome [3] | Potency [4] | Potency [10] | Potency [5] | Potency [6] | outcome [7] | Potency [8] | outcome [9] | Potency [11] | outcome [12]

C[Si](C)(C)C
inactive: Potency [1] | outcome [2] | outcome [3] | Potency [4] | Potency [10] | Potency [5] | Potency [6] | outcome [7] | Potency [8] | outcome [9] | Potency [11] | outcome [12]

CN(C)CCOCCO
inactive: Potency [1] | outcome [2] | outcome [3] | Potency [4] | Potency [5] | Potency [6] | outcome [7] | Potency [8] | outcome [9] | Potency [11] | outcome [12]

CC(=O)N[C@@H](CCC(=O)O)C(=O)O
inactive: Potency [1] | outcome [2] | outcome [3] | Potency [4] | Potency [10] | Potency [5] | Potency [6] | outcome [7] | Potency [8] | outcome [9] | Potency [11] | outcome [12]

Cc1ccc(S(=O)(=O)O)c(C)c1
inactive: Potency [1] | outcome [2] | outcome [3] | Potency [4] | Potency [10] | Potency [5] | Potency [6] | outcome [7] | Potency [8] | outcome [9] | Potency [11] | outcome [12]

CCCCCCCC/C=C\CCCCCCCC(=O)OCCCC
inactive: activation [1] 2.43% [at 15.8 µM] | activity change, negative = cytotoxicity [2] 1.56% [at 15.8 µM] | activity change, negative = cytotoxicity [3] -0.376% [at 19 µM] | viability change, negative = cytotoxic [4] -0.0583% [at 19 µM] | activity change, negative = inhibition [10] -1.11% [at 23.6 µM] | activity change, negative = cytotoxicity [6] 3.28% [at 19 µM] | activity, negative = inhibition [7] 20.6% [at 19 µM] | activation [8] 0.178% [at 19 µM] | viability change, negative = cytotoxic [9] -2.58% [at 19 µM] | activation [12] -2.76% [at 19 µM]

CCNC(=O)C1CC(C)CCC1C(C)C (stereo not given)
inactive: Potency [1] | outcome [2] | outcome [3] | Potency [4] | Potency [10] | Potency [6] | outcome [7] | Potency [8] | outcome [9] | Potency [11] | outcome [12]

COC(=O)CCc1ccc(OCC(O)CNC(C)C)cc1 (stereo not given)
inactive: Potency [1] | outcome [2] | outcome [3] | Potency [4] | Potency [10] | Potency [5] | Potency [6] | outcome [7] | Potency [8] | outcome [9] | Potency [11] | outcome [12]

C=C(C)C(=O)OCc1ccccc1
inactive: Potency [1] | outcome [2] | outcome [3] | Potency [4] | Potency [10] | Potency [5] | Potency [6] | outcome [7] | Potency [8] | outcome [9] | Potency [11] | outcome [12]

CCCCCCOC(=O)CC
inactive: Potency [1] | outcome [2] | outcome [3] | Potency [4] | Potency [5] | Potency [6] | outcome [7] | Potency [8] | outcome [9] | Potency [11] | outcome [12]

CCCCN
inactive: Potency [1] | outcome [2] | outcome [3] | Potency [4] | Potency [10] | Potency [5] | Potency [6] | outcome [7] | Potency [8] | outcome [9] | Potency [11] | outcome [12]

CCCCCCCCOS(=O)(=O)O
inactive: Potency [1] | outcome [2] | outcome [3] | Potency [4] | Potency [10] | Potency [6] | outcome [7] | Potency [8] | outcome [9] | Potency [11] | outcome [12]

CCC(C)NC(N)=O (stereo not given)
inactive: Potency [1] | outcome [2] | outcome [3] | Potency [4] | Potency [10] | Potency [6] | outcome [7] | Potency [8] | outcome [9]

COc1nccnc1NS(=O)(=O)c1ccc(N)cc1
inactive: Potency [1] | outcome [2] | outcome [3] | Potency [4] | Potency [10] | Potency [6] | outcome [7] | Potency [8] | outcome [9] | Potency [11] | outcome [12]

CCc1ccc(C=O)cc1
inactive: Potency [1] | outcome [2] | outcome [3] | Potency [4] | Potency [10] | Potency [5] | Potency [6] | outcome [7] | Potency [8] | outcome [9] | Potency [11] | outcome [12]

CCCCCCCCSCC
inactive: Potency [1] | outcome [2] | outcome [3] | Potency [4] | Potency [10] | Potency [5] | Potency [6] | outcome [7] | Potency [8] | outcome [9] | Potency [11] | outcome [12]

O=C1O[C@@H]2[C@@H](O)[C@H](O)O[C@@H]2[C@H]1O
inactive: Potency [1] | outcome [2] | outcome [3] | Potency [4] | Potency [10] | Potency [5] | Potency [6] | outcome [7] | Potency [8] | outcome [9] | Potency [11] | outcome [12]
